About 79,000 compounds went through this panel and 15% of them were active in at least one assay; those are over-represented in the sample as a whole. Activity calls are given as the source filed them. No stated cut-off is given here; in the data, active means growth inhibition above about 70%; inactive means the rest.
How the values were obtained:
[1] = NCI Yeast Anticancer Drug Screen. Data for the rad50 strain (AID 155);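 further: 0% = growth of vehicle-only cultures of the same strain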; details: S. cerevisiae rad50 strain growth inhibition; at 50.0 µM; stronger effect = higher value
Procedure, shortened: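 Cells are treated with compound, grown, and their growth is then scored against vehicle-only cultures of the same repair-deficient yeast strain.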

[2] = NCI Yeast Anticancer Drug Screen. Data for the mec2-1 strain (AID 157); details: S. cerevisiae mec2-1 strain, at 50.0 µM, stronger effect = higher value
Procedure, shortened: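 mec2-1 yeast strain, carrying an alteration in DNA damage repair or cell cycle control, was exposed to compounds; growth inhibition was measured relative to vehicle-treated controls.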

[3] = NCI Yeast Anticancer Drug Screen. Data for the sgs1 mgt1 strain (AID 161);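 further: 0% = growth of cultures given vehicle only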; details: S. cerevisiae sgs1 mgt1 strain, at 50.0 µM, stronger effect = higher value
Procedure, shortened: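 Percent growth inhibition was derived by comparing compound-exposed mutant yeast with vehicle-exposed cultures. The strain carries alterations in DNA damage repair.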

[4] = NCI Yeast Anticancer Drug Screen. Data for the cln2 rad14 strain (AID 165);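 further: 0% = growth equal to vehicle treated cultures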; details: S. cerevisiae cln2 rad14 strain, at 50.0 µM, stronger effect = higher value
Procedure, shortened: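 Yeast carrying cln2 and rad14 alterations (cell cycle control and DNA damage repair) were exposed to compounds. Growth inhibition was measured against vehicle-treated controls.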

[5] = NCI Yeast Anticancer Drug Screen. Data for the bub3 strain (AID 167); details: S. cerevisiae bub3 mutant strain, at 50.0 µM, stronger effect = higher value
Procedure, shortened: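 Part of a panel of yeast mutants defective in DNA damage repair or cell cycle regulation. Each strain is grown with compound, and inhibition is calculated relative to solvent-treated cultures.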

[6] = NCI Yeast Anticancer Drug Screen. Data for the mlh1 rad18 strain (AID 175); details: S. cerevisiae mlh1 rad18 strain growth inhibition; at 50.0 µM; stronger effect = higher value
Procedure, shortened: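 Growth inhibition of the yeast strain was measured after compound exposure and expressed relative to vehicle-treated controls. The strain carries defined defects in DNA damage repair.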

SMILES | growth inhibition [1] | growth inhibition [2] | growth inhibition [3] | growth inhibition [4] | growth inhibition [5] | growth inhibition [6]
CCC(C)C1NC(=S)N(c2ccccc2)C1=O (stereo unspecified) | -8.65% (inactive) | 7.05% (inactive) | -18.1% (inactive) | -0.55% (inactive) | -9% (inactive) | -30.4% (inactive)
CC(COc1ccccc1)OC(=O)CCl (stereo unspecified) | 0.75% (inactive) | 5.6% (inactive) | -6.65% (inactive) | -16.9% (inactive) | -16.5% (inactive) | 27.6% (inactive)
Cn1c(=O)c2c(ncn2Cc2ccccc2)n(C)c1=O | -1.65% (inactive) | -13.2% (inactive) | 3.95% (inactive) | -10.7% (inactive) | 45.1% (inactive) | 4% (inactive)
CCC(CCC(=O)O)C1CCCCC1 (stereo unspecified) | 29.1% (inactive) | 20.9% (inactive) | 31.1% (inactive) | 45.9% (inactive) | 46.1% (inactive) | 13.2% (inactive)
COc1cc(C2NCCC(c3ccccc3)(c3ccccc3)N2)cc(OC)c1OC (stereo unspecified) | -30.9% (inactive) | -4.65% (inactive) | 5.25% (inactive) | 4.55% (inactive) | -7.6% (inactive) | 5.5% (inactive)
CCOC(=O)CC[C@H](NC(=O)c1[nH]cnc1/N=N/N(C)C)C(=O)OCC | -24.5% (inactive) | -41.5% (inactive) | -56% (inactive) | 3.7% (inactive) | -12.1% (inactive) | -36.9% (inactive)
CCOC(=O)C(Cc1cc(N)c(O)c(N)c1)NC(C)=O (stereo unspecified) | 1.95% (inactive) | -4.95% (inactive) | -1.5% (inactive) | 6.8% (inactive) | -1.45% (inactive) | -0.85% (inactive)
NC(=O)C(=O)C(c1ccccc1)S(=O)(=O)Cc1ccccc1 (stereo unspecified) | -59.5% (inactive) | -39.1% (inactive) | -40.3% (inactive) | -13.7% (inactive) | -25.4% (inactive) | -32.1% (inactive)
O=C(N/N=C\c1ccc(Cl)c(Cl)c1)c1ccncc1 | -6.65% (inactive) | -1% (inactive) | -3.05% (inactive) | 5.4% (inactive) | -1.75% (inactive) | -5.7% (inactive)
c1ccc(Cn2nnnc2Nc2ccccc2)cc1 | -19.2% (inactive) | -10.7% (inactive) | -3.65% (inactive) | 19.8% (inactive) | 26.4% (inactive) | 10.4% (inactive)
O=c1[nH]nc(Cc2ccc(Cl)cc2)n1/N=C\CC/C=N\n1c(Cc2ccc(Cl)cc2)n[nH]c1=O | -18.4% (inactive) | -0.9% (inactive) | -14.1% (inactive) | -4.05% (inactive) | -13.3% (inactive) | -3% (inactive)
O=C(Nc1cccc([N+](=O)[O-])c1)N1CCCC1 | -7.1% (inactive) | -16.4% (inactive) | -7.75% (inactive) | -3.9% (inactive) | -7.5% (inactive) | -20.6% (inactive)
COc1cc(CNc2ccc3nc4n(c(=O)c3c2)CCCCC4)cc(OC)c1OC | -9.7% (inactive) | 13.4% (inactive) | 7.3% (inactive) | -19.2% (inactive) | -15.9% (inactive) | -21.2% (inactive)
c1ccc2c(C3=NCCO3)cccc2c1 | 11.7% (inactive) | 9.7% (inactive) | 8.3% (inactive) | -34.6% (inactive) | 4% (inactive) | 11.8% (inactive)
OC1CCCCCCCCCCC1C(O)(C(F)(F)F)C(F)(F)F (stereo unspecified) | 99.3% (active) | 99.5% (active) | 99.8% (active) | 99% (active) | 99.6% (active) | 98.8% (active)
Cc1c(Cc2c(C)n(C)n(-c3ccccc3)c2=O)c(=O)n(-c2ccccc2)n1C | 9.55% (inactive) | -1.7% (inactive) | -0.25% (inactive) | 13.4% (inactive) | 9.9% (inactive) | 9.5% (inactive)
CC(=O)Nc1ccc(C(=O)NN2C(=O)C(Cl)C2c2ccccc2)cc1 (stereo unspecified) | -22.1% (inactive) | -18.4% (inactive) | -49.4% (inactive) | -10.2% (inactive) | -28.8% (inactive) | -28.6% (inactive)
O=C(Nc1ccc(Cl)cc1[N+](=O)[O-])Oc1ccc(C(=O)OCc2ccccc2)cc1 | 76.3% (active) | 75.1% (active) | 71.5% (active) | 48.5% (inactive) | 84.2% (active) | 78.1% (active)

SMILES | growth inhibition [1] | growth inhibition [2] | growth inhibition [3] | growth inhibition [4] | growth inhibition [5] | growth inhibition [6]
COc1ccc(C(=O)O/N=C2/CCC/C2=C\c2ccccc2)cc1 | 13.8% (inactive) | 13.2% (inactive) | 33.6% (inactive) | 26.4% (inactive) | 10.9% (inactive) | 8.4% (inactive)
COCC(=O)Oc1ccc[nH]c1=O | 1.55% (inactive) | 2.6% (inactive) | 7.85% (inactive) | -17.1% (inactive) | -7.25% (inactive) | 22.2% (inactive)
CC1(C)N=C(N)N=C(N)N1c1ccc(NC(=O)Nc2ccccc2)cc1 | 16.6% (inactive) | -13.2% (inactive) | 16.1% (inactive) | -43.2% (inactive) | -2.35% (inactive) | 10.3% (inactive)
Cn1[nH]c(=O)c2ncccc2c1=O | -4.7% (inactive) | -10.1% (inactive) | -13.5% (inactive) | -87.8% (inactive) | -10.3% (inactive) | 4.95% (inactive)
CC(=O)OCCOCNC(=S)NCc1ccco1 | 11.2% (inactive) | -7.25% (inactive) | -40% (inactive) | 9.3% (inactive) | 5.85% (inactive) | -10.3% (inactive)
Cn1c(=O)c2c(ncn2CC(=O)O)n(C)c1=O | -3.9% (inactive) | -28.1% (inactive) | -8.5% (inactive) | 6.7% (inactive) | -13.8% (inactive) | 19.9% (inactive)
CC1C=CC(C(N)C(=O)O)O1 (stereo unspecified) | -9.9% (inactive) | -17.6% (inactive) | -13.1% (inactive) | -0.7% (inactive) | -5.35% (inactive) | -9.85% (inactive)
Clc1ccc(-c2nc3ccccc3cc2N2CCOCC2)cc1 | 70.5% (active) | 52% (inactive) | 47.9% (inactive) | 49.7% (inactive) | 39.5% (inactive) | 82.5% (active)
CCOC(=O)/C(=C\c1ccc(N(C)C)cc1)c1nc2ccccc2[nH]1 | 38% (inactive) | 21.6% (inactive) | 47.1% (inactive) | 13.1% (inactive) | 40.5% (inactive) | -2.75% (inactive)
COc1ccc(C(=O)N2CCN(C)CC2)cc1OC | 19.1% (inactive) | -3.95% (inactive) | -8.3% (inactive) | 13.4% (inactive) | -1.75% (inactive) | 4.2% (inactive)
C#CC(C)(C)OC(=O)Nc1cccc(Cl)c1 | 12.8% (inactive) | -11.3% (inactive) | -16.1% (inactive) | -8.35% (inactive) | -20.6% (inactive) | 10.7% (inactive)
C/C(=N\N=C(N)N)c1sc(-c2nc(C)c(/C(C)=N/N=C(N)N)s2)nc1C | 4.35% (inactive) | -11.2% (inactive) | -13.3% (inactive) | 26.4% (inactive) | 6.85% (inactive) | 19.6% (inactive)
CCNC(=O)N(C)Cc1ccc(Cl)cc1 | -4% (inactive) | 8.7% (inactive) | -11.6% (inactive) | -71.5% (inactive) | -8.95% (inactive) | -5.1% (inactive)
Brc1cccc[n+]1CCC[n+]1ccccc1Br | 14.8% (inactive) | 18.8% (inactive) | 28.2% (inactive) | 33.2% (inactive) | 19.4% (inactive) | 15.8% (inactive)
Oc1ccc(C=Nc2ccccc2)c(O)c1O | -12.7% (inactive) | -24.4% (inactive) | -4.9% (inactive) | -7.25% (inactive) | -9.7% (inactive) | 6.2% (inactive)
CC1CCCCC12COC(O)CO2 (stereo unspecified) | -22.5% (inactive) | -23.4% (inactive) | -19.1% (inactive) | -11.7% (inactive) | -24.1% (inactive) | -31.9% (inactive)
CCOC(=O)CC(=O)C(=O)NNC1=NCCCN1 | 7.25% (inactive) | -5.35% (inactive) | -20.1% (inactive) | 14.2% (inactive) | 2.3% (inactive) | 0.45% (inactive)
CCOC(=O)C1C(=O)N(O)c2cnccc21 (stereo unspecified) | -1.9% (inactive) | -16.6% (inactive) | -12.5% (inactive) | -12.2% (inactive) | 15% (inactive) | 8.35% (inactive)

From PubChem BioAssay (NCI)
